PI5P4Ka inh – PI5P4K alpha (human) kinase inhibition; max response, %; PI5P4Kalpha enzyme, ADP-Glo luminescence, 60 min; hits give low values; 1.2% of 330,000 active; active = max response of -50% or lower; inconclusive = between -30% and -50%; inactive = -30% or higher; also: value at the top dose of about 77 µM; % is scaled to controls: 0 for no effect and ±100 for the full control effect
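qHTS, 1536-well: enzyme/substrate mix, compound by pin tool, 5 microM ATP final; RT 60 min; ADP-Glo reagents 1 (45 min) then 2 (30 min); luminescence.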
G9a inh – G9a (human) methyltransferase inhibition; Potency, µM (top dose mostly 102 µM), inactives show at the highest dose activity, negative = inhibition, usual class: inhibitors; Q96KQ7; G9a H3K9 monomethylation, AlphaScreen, 2 h; AID 504332; 8.8% of 350,000 active; also: potency is read from the fitted curve at half-maximal effect; % is scaled to controls: 0 for no effect and ±100 for the full control effect; nearly all actives have a fitted effect of over 75% in size
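Signal arises when biotinylated H3K9 peptide, once monomethylated, bridges streptavidin donor and antibody-captured acceptor beads. Enzyme at 20 nM was preincubated 15 min with test compounds; peptide 500 nM and SAM 20 uM then reacted for 2 h.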
JMJD2A Tudor inh – JMJD2A Tudor domain (human) inhibition; AlphaScreen JMJD2A-Tudor / H3K4me3 peptide binding; 4.4% of 390,000 active; Potency, µM (doses to about 114 µM), for inactives: top-dose activity change, negative = inhibition, usual class: inhibitors; O75164; also: potency is read from the fitted curve at half-maximal effect; % is scaled to controls: 0 for no effect and ±100 for the full control effect; nearly all actives have a fitted effect of over 50% in size
BAZ2B block – blocks human BAZ2B; Potency, µM (highest dose often 114 µM), for the others: at the highest dose activity change, negative = inhibition, hits mostly inhibitors; 4.4% of 360,000 active; AlphaScreen BAZ2B-H3K14Ac peptide displacement; AID 504333; Q9UIF8; also: potency is read from the fitted curve at half-maximal effect; % is scaled to controls: 0 for no effect and ±100 for the full control effect; nearly all actives have a fitted effect of over 60% in size
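AlphaScreen displacement: compounds (up to 110uM) incubated 30 min at room temperature with a preformed 50 nM BAZ2B/50 nM biotinylated H3K14Ac peptide complex in PBS pH 7.4 with Tween-20. Donor and acceptor beads at 10 ug/mL final added, 20 min light-protected before reading.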
HP1b chromo inh – inhibitors of HP1-beta chromodomain binding to methylated histone tails; 0.56% of 390,000 active; AlphaScreen HP1-beta / biotin-H3K9me3 peptide binding; P83916; Potency, µM (doses to about 114 µM), without a hit: top-dose activity change, negative = inhibition, actives largely listed as inhibitors; also: potency is read from the fitted curve at half-maximal effect; nearly all actives have a fitted effect of over 70% in size
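HP1-beta protein (50 nM final) preincubated 30 min at room temperature with biotinylated H3(1-18)K9me3 peptide (50 nM) in PBS pH 7.4, 0.01% Tween-20, then compound added for 30 min. AlphaScreen streptavidin donor/nickel chelate acceptor beads (10 ug/mL final), 30 min dark, luminescence read.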
L3MBTL1 inh – L3MBTL1 (human) inhibition. Potency, µM (doses to about 57.1 µM), inactives show at the highest dose activity, negative = inhibition, most hits filed as inhibitors. AlphaScreen L3MBTL1–H3K9me1 peptide binding. AID 485360. 0.66% of 230,000 active; also: potency is read from the fitted curve at half-maximal effect; % is scaled to controls: 0 for no effect and ±100 for the full control effect; nearly all actives have a fitted effect of over 60% in size
Target sequence (Q9Y468 whole entry, looked up): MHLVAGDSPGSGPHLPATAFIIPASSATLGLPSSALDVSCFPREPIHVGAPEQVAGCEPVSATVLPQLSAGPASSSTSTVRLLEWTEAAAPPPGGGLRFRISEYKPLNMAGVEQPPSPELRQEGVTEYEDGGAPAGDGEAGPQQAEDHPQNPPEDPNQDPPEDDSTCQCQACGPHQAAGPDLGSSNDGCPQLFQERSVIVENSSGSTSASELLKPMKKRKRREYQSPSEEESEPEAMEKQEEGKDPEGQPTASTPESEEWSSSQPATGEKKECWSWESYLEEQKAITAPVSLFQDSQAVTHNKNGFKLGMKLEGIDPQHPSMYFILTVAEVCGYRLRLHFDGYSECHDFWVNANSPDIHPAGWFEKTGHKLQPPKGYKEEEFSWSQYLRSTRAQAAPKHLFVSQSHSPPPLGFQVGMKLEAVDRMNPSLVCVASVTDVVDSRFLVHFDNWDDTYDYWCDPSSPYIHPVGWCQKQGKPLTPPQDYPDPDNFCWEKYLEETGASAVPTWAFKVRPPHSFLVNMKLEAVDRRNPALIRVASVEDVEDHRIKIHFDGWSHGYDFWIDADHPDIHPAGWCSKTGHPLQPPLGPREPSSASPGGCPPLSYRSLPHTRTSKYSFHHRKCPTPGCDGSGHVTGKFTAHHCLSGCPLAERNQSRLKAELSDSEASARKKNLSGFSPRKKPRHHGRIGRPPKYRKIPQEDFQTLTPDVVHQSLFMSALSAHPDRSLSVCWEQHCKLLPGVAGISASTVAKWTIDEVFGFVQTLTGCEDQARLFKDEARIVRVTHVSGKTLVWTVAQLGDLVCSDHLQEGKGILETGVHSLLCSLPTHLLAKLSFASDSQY
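L3MBTL1 (50 nM) pre-complexed 30 min with biotinylated H3(1-15)K9me1 peptide (75 nM), then compounds added for 30 min at room temperature; AlphaScreen streptavidin donor/nickel chelate acceptor beads (10 ug/mL final) read after 30 min dark incubation.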
Numbers without * were called inactive; ? = inconclusive; / = no result given; [ ] = another dose, or the depositor's remark. Only some compounds are listed: those with a hit (about 11% of all), similar ones and a draw of the others. Unless noted, calls follow the shape of the dose curve; as a rule, active = well fitted inhibition curve with a large enough effect; inconclusive = small, poorly fitted or top-dose-only effect; inactive = no such curve, though single readings can be large or run the other way.

SMILES	PI5P4Ka inh	G9a inh	JMJD2A Tudor inh	BAZ2B block	HP1b chromo inh	L3MBTL1 inh
CN1CCc2c(cc(O)c(O)c2Cl)C(c2cccc(Cl)c2)C1 (stereo unspecified)	/	8.9µM*	/	/	/	/
COc1cc(OC)c2ccc(=O)oc2c1C(CCN1CCOCC1)c1ccc2c(c1)OCO2 (stereo unspecified)	0	-1%[59 µM]	?	/	25%	5%
COc1ccc(/C(O)=C2/C(=O)C(=O)N(CCCN(C)C)C2c2ccc(C)o2)cc1Cl (stereo unspecified)	/	45µM*	/	2%	/	-2%
O=C(NC(=S)Nc1cccc(Cl)c1N1CCCCC1)c1cccs1	/	-26%	56µM*	-28%[57.1 µM]	?	-6%
Cc1cccnc1Nc1nc(-c2ccc(O)c(O)c2)cs1	-2	11µM*	45µM*	40µM*	?	/
CC(O)(C#CCN1CCCCCC1)c1ccccc1 (stereo unspecified)	6	50µM*	-20%[11.4 µM]	2%	5%	3%
COc1ccc(CNc2oc(-c3ccccc3)nc2C#N)cc1	2	40µM*	?	45µM*	-17%	-13%
CCC[n+]1c(C)sc2c(OC)ccc(OC)c21	-15	25µM*	16µM*	5%	40%	/
COc1ccccc1CNC(=O)c1cc2sccc2n1Cc1ccc(F)cc1	/	29%[59 µM]	-19%	22%	69%	/
CCN(CC)C(=O)c1sc2nc(-c3ccc(OC)cc3)cn2c1C	0	?	-19%	-39%	-4%	-9%
CCn1c(C)c(C)c2cc(C(=O)NCC(C)c3ccccc3)ccc21 (stereo unspecified)	/	-33%[59 µM]	?	-37%	-8%	/
CCOc1ccc(NC(=S)N(Cc2ccc(N(C)C)cc2)Cc2ccco2)cc1	18	40µM*	16µM*	35µM*	?	?
Nc1n[nH]c(C2CC2)c1N=Nc1ccc(Cl)cc1	21	50µM*	45µM*	?	-16%	-7%
Cc1cnc(C(=O)Nc2ccc(C)c(S(=O)(=O)N(C)C)c2)cn1	-19	23%[59 µM]	50µM*	16%	-3%	26%
CCOc1ccc(Nc2c(S(=O)(=O)c3ccc(Cl)cc3)cnc3ccc(OC)cc23)cc1	/	-33%[59 µM]	-22%	-29%	-3%	/
CCOC(=O)CSc1nc2sc(C)c(C)c2c(=O)[nH]1	-4	-6%[12.7 µM]	16%	2%	62%	?
S=c1nn[nH]n1C12CC3CC(CC(C3)C1)C2	/	1.4µM*	50µM*	?	-5%	/
CCOC(=O)C1C(=O)CC(C)(O)C(C(=O)OCC)C1c1ccc(N(CC)CC)cc1 (stereo unspecified)	-1	14µM*	-23%	-19%	5%	17%[11.4 µM]
O=C(CS(=O)c1ccccc1[N+](=O)[O-])Oc1ccc(Br)cc1 (stereo unspecified)	0	/	-18%	?	29%	14%
Cc1ccc(CNC(=O)CCCn2c(=O)c3ccccc3n(Cc3ccc(Cl)cc3)c2=O)cc1	/	-22%[59 µM]	-10%	2%	12%	/
COc1ccccc1NS(=O)(=O)c1ccc(-c2cnc(C3CC3)o2)cc1	2	/	-11%	?	16%	/
CC(=NNC(=S)Nc1ccccc1Cl)c1ccccn1	23	/	56µM*	/	-32%	/
CCNc1ncc2ncc(=O)n(C3CC3)c2n1	/	16%[0.501 µM]	/	/	/	/
N=C(N)SCc1nc2ccccc2c(=O)n1-c1ccccc1	?	45µM*	?	-28%	-20%	10%
OC(C#CCN1CCOCC1)(c1ccccc1)C1CC1 (stereo unspecified)	-13	45µM*	-22%	?	22%	3%
SMILES	PI5P4Ka inh	G9a inh	JMJD2A Tudor inh	BAZ2B block	HP1b chromo inh	L3MBTL1 inh
CCNc1ccc(S(=O)(=O)N(C)C)cc1NCC(=O)Nc1ccccc1F	-9	?	-22%	-34%	10%	-6%
CCCCN1CCCC1C(=O)Nc1c(C)cc(C)cc1C (stereo unspecified)	/	-11%[12.7 µM]	/	/	/	/
O=C(CCNS(=O)(=O)c1cccc2nonc12)Nc1ccc(F)cc1	/	3%[59 µM]	-6%	4%	47%	/
CCOc1ccc(OCC(=O)Nc2ccccc2N2CCCC2)cc1	17	50µM*	?	?	-21%	-9%
COc1ccc(/C=C/C(=O)NC(=S)N2CCCCC2)cc1OC	7	?	-7%	-1%	25%	/
COC1OC(COC(=O)c2ccccc2)C(OC(=O)c2ccccc2)C1OC(=O)c1ccccc1 (stereo unspecified)	15	6%[2.33 µM]	5%	12%	39%	/
COc1cc(C)c(CN2CCN(c3ncccn3)CC2)cc1C	2	/	50µM*	/	?	/
O=C(O)c1cn(C2CC2)c2cc(N3CCN(S(=O)(=O)c4ccc5c(c4)OCCO5)CC3)c(F)cc2c1=O	-3	5%[12.7 µM]	?	50µM*	-19%	3%
COc1ccc(N2CCN(c3oc(COc4ccccc4)nc3C#N)CC2)cc1	7	10µM*	?	10µM*	?	?
COc1ccc(N2CCN(C(=O)Cc3ccc(OC)c(OC)c3)CC2)cc1	?	3%[59 µM]	13µM*	8%[0.457 µM]	-19%	-23%
CCCc1nnc(NC(=O)Cn2c(=O)oc3cc(Br)ccc32)s1	/	28µM*	-6%	-9%	6%	/
Cc1ccc2c(c1)[nH]c1c(=O)n(CCN3CCNCC3)cnc12	5	45µM*	-18%	0%	35%	2%
Fc1ccc(C(c2ccc(F)cc2)N2CCN(C/C=C\c3ccccc3)CC2)cc1	/	-1%[21.5 µM]	/	/	/	/
CCc1ccc(NC(=O)CC2C(=O)N(c3cccc(C)c3)C(=O)N2Cc2cccs2)cc1 (stereo unspecified)	/	8%[59 µM]	-18%	-13%	22%	/
CCOC(=O)c1c(-c2ccccc2)oc2ccc(NS(=O)(=O)c3ccc(C)cc3C)cc12	/	-29%[59 µM]	-4%	-3%	37%	/
CCN(CC)CCCn1c2c(c(SCC(=O)Nc3cc(OC)cc(OC)c3)nc1=O)CCC2	-3	50µM*	-9%	2%	33%	-2%
COc1cc(Cl)c(NS(=O)(=O)c2ccc3c(c2)CC(C)N3C(=O)C2CCC2)c(OC)c1 (stereo unspecified)	/	0%[59 µM]	-16%	-1%	15%	/
C=CCn1c(CCSCc2ccc(OC)c(C)c2)n[nH]c1=S	2	2µM*	-34%	-38%	30%	-2%
CCOc1cc(/C=C\c2nc(O)c([N+](=O)[O-])c(=O)[nH]2)ccc1OC(C)C	-3	?	-18%	-3%	25%	/
Cc1c(Cl)cccc1NC(=O)CCn1c(=O)c2cccn2c2ccccc21	/	5%[59 µM]	-15%	1%	21%	/
